This is an account of results in PubChem BioAssay (NCI).

About 83,000 compounds went through this panel and 20% of them were active in at least one assay; those are over-represented in the sample as a whole.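 Single-concentration screen, 48 h exposure, 96-well plates. Endpoint: percent growth. Below 10 = active.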 Values without a mark were called inactive. Active and inactive are the calls of the source.

The subject of the assay is U251 CNS. Put plainly: NCI-60 one-dose screen, 48 h (100 = growth as untreated, 0 = no growth, -100 = all killed). Particulars: 10 µM unless noted. On the procedure:
Growth inhibition of the U251 human tumor cell line is measured as a screen for anti-cancer activity. Cells are grown in 96 well plates and exposed to the test compound for 48 hours. Compounds are tested at a single concentration, which is 10^-5 M for most compounds. The reported endpoint is percent growth (GI% or GIPRCNT), where numbers from 0 - 100% represent growth inhibition, and numbers from -100% - 0 represent cell death. For example, a value of 40 represents 60% growth inhibition. A value of 0 means no net growth occurred over the course of the experiment. A value of -40 indicates 40% of cells at the beginning of the experiment died by the end of the experiment. A value of -100 means all cells are dead at the end of the experiment.
NCI-60 Human Tumor Cell Lines Screen was performed using the standard one-dose NCI protocol, which is described in more detail at https://dtp.cancer.gov/discovery_development/nci-60/default.htm.
Compounds with GIPRCNT values below 10 were considered active. Activity score was based on GIPRCNT using the following formula: […]
Score is 0 for GIPRCNT values of 100 or above, 50 for GIPRCNT values of 0, and 100 for GIPRCNT values of -100.
Regarding `O=c1c2cccc3c(N4CCCC4)ccc(c32)c2nc3ccccc3n12`, the growth is 64.7%. The value for `COC(=O)c1cc(N=C2NC(=O)/C(=C/C=C/c3ccccc3)S2)ccc1O` was 22.6%; that for `O=S(=O)(c1ccccc1)n1cc2c(c1)-c1nc(Nc3ncccn3)sc1CC2` was 46.2%. The value for `CN(/C(N)=N/N=C/c1c2ccccc2cc2ccccc12)C1CCCCC1` was 48.3%. `Cc1ccc(Nc2cc(N)nc(N)n2)cc1Cl`: the growth was 97.3%. The value for `COc1cc(-c2nc3sccn3c2-c2ccnc(NCCNS(=O)(=O)c3ccccc3)n2)ccc1F` was 61%. Under `COc1ccc(NC(=O)c2sc3nc(C)c(C(=O)/C=C/c4ccccc4)cc3c2N)cc1` stands 1.8% (active); under `COC(CC(F)F)c1cn(S(=O)(=O)c2ccc(C)cc2)c2ccccc12` (stereo not given), 19.6%; under `COc1ccc(C(=O)C/C(=C\c2ccc(Cl)cc2)C(=O)NCc2ccccc2)cc1`, 70.6%. The value for `CCn1c(SCC(=O)N/N=C(\C)c2ccc(Cl)cc2)nc2c1c(=O)n(C)c(=O)n2C` was 104%; that for `O=S(=O)(NCCCNc1nccc(-c2c(-c3ccc(F)c(O)c3)nc3sccn23)n1)c1ccccc1` was 90.2%; that for `CN(C)S(=O)(=O)c1cccc(C(=O)Nc2nc(-c3ccc(F)c(F)c3)cs2)c1` was 55.1%.

In the case of `O=C1/C(=C/c2cn(-c3ccccc3)nc2-c2ccccc2)SC(=S)N1C1CCCCC1`, the growth is 107%.

Consider `CCN1CCN(C(=O)[C@]23CCC(C)(C)C[C@@H]2C2=CC[C@@H]4[C@@]5(C)CCC(=O)C(C)(C)[C@@H]5CC[C@@]4(C)[C@]2(C)CC3)CC1`, for which the growth was 46.8%. Take `C/C(Cc1ccc(Cl)cc1)=C(\c1ccc(O)cc1)c1ccc(Cl)cc1`: the growth is 102%. The value for `CC(=O)Oc1ccc(/C(=C(\C)c2ccc(Cl)cc2)c2ccc(OCCN3CCCCC3)cc2)cc1` was 18.3%; that for `C=C(C)[C@@H]1CC[C@]2(CO)CC[C@]3(C)[C@H](CC[C@@H]4[C@@]5(C)CC[C@H](NCO)C(C)(C)[C@@H]5CC[C@]43C)[C@@H]12` was -68.6% (active); that for `CCC(=O)Oc1ccc(-c2ccccc2)cc1Br` was 103%. The value for `CCc1ccc(CCCC(=O)O)cc1` was 101%. Under `COc1ccc(Nc2nc(-c3cc(O)c(C)c(C)c3O)cs2)cc1` stands 70.2%. Consider `NC(=O)c1c(NC(=O)c2ccc3ccccc3c2)sc2c1CCC(=O)C2`, for which the growth was 22.9%. The value for `COC(=O)c1c(C)nc(C)c2c1C(=O)C(Br)=C(NCc1ccccc1)C2=O` was 20.1%; that for `O=C1/C=C/[C@@H](O)[C@@H]2C[C@@H](O)C[C@H]2/C=C/CCC[C@H](CCc2ccccc2)O1` was 20.1%.

Take `COC1=CC(c2ccc[nH]2)=N/C1=C\c1[nH]c(C)c(CC(=O)OCc2ccccc2)c1CCC(=O)OCc1ccccc1`: the growth is -71.4% (active). Under `CN(c1cc2ncc(=O)[nH]c2cc1NC(N)=NCc1ccc(Cl)cc1)C1CCCCC1` stands -4.07% (active); under `O=C(Nc1ccc(Oc2cccc(Cl)c2)c(Cl)c1)c1cccnc1`, 23.9%. Under `COc1ccc(C(O)c2cc3c(N)c(C(=O)Nc4cccc(Br)c4)sc3nc2C)cc1` (stereo not given) stands 15.7%.

Take `CCN(CC)CC(O)COc1c(Br)c(Br)c(Br)c2c1OC(C)(C)C2` (stereo not given): the growth is 85.6%. The value for `COC1=CC(c2ccc[nH]2)=N/C1=C\c1[nH]c(C)c(C)c1CCC(=O)OCc1ccccc1` was -40.4% (active); that for `COc1cc2c(cc1OC)C(C)N(S(N)(=O)=O)CC2` (stereo not given) was 114%. Under `Cc1[nH]c(=O)[nH]c(=O)c1Br` stands 98.2%; under `N#CC1=C(N)Oc2c(ccc3ccccc23)C1c1ccccc1` (stereo not given), 9.37% (active); under `COc1ccc2[nH]c(C(=O)N3CCN(C(=O)OCc4ccc5c(Cl)cc(Cl)c(O)c5n4)CC3)cc2c1`, -97.9% (active). The value for `Cn1ccc(=O)c(C(=O)Nc2nsc3ccc([N+](=O)[O-])cc23)c1` was 63.1%; that for `CS(=O)(=O)Nc1cncc(-c2ccc3ncnc(Nc4cncc(Cl)c4)c3c2)c1` was 59.2%. Regarding `CCC(C)(C)C(=O)O[C@H]1C[C@@H](C)C=C2C=C[C@H](C)[C@H](CC[C@@H]3CC(SCCN)CC(=O)O3)[C@H]21` (stereo not given in full), the growth is 87.5%. As for `COc1cccc(CNc2ccc3ncnc(Nc4ccc(F)c(Cl)c4)c3c2)c1`, the growth was 71.4%. The value for `COc1cc2c(cc1OCCCN1CCN(CCCOc3cc4c(cc3OC)C(=O)N3CCC[C@H]3C=N4)CC1)C=CC(C)(C)O2` was -98.5% (active); that for `O=C1/C(=C/c2cccc(F)c2)CN(C(=O)C(Cl)Cl)C/C1=C\c1cccc(F)c1` was -90.2% (active); that for `Nc1n[nH]c2ccc([C@H]3[C@@H]4C5CCC(C5)[C@@H]4c4c(ccc5[nH]ncc45)N3S(=O)(=O)C3CC3)cc12` (stereo not given in full) was 17.7%.
